Source: PubChem BioAssay
The source made the active and inactive calls.

target: NADPH oxidase 4 (Homo sapiens) (UniProt Q9NPH5); assay: compounds shifting NOX4 Amplex Red fluorescence – cell-based, HEK293-NOX4, tetracycline-induced, NOX inhibitor project, primary screen (AID 1160); conditions: HEK293-NOX4, Amplex Red H2O2 fluorescence, 45 min; higher = more signal, called active from +8 up or from −8 down
Sequence (Q9NPH5 whole entry, looked up): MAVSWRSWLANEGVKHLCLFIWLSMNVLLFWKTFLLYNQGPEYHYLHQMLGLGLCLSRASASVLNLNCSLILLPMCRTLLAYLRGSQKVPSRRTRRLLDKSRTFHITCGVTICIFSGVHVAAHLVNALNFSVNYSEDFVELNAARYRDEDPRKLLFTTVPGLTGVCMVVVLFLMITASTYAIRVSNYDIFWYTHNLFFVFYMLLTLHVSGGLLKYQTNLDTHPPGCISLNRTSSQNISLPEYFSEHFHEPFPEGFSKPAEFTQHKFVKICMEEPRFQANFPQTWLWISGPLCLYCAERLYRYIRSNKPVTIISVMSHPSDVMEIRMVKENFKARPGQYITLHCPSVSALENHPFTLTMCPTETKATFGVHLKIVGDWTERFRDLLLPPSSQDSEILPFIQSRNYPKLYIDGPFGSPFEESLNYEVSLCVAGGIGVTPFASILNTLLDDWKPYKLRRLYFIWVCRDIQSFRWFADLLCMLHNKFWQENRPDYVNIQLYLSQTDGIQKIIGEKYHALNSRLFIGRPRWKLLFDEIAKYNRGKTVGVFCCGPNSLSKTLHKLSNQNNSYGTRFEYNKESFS

z-score, inactive:
C[C@H]1CC[C@H]2C(=O)N[C@H](Cc3ccccc3)C(=O)N2[C@@H]1c1ccccc1 -0.32
CC(CCN1CCc2nc(-c3ccccc3)c(-c3ccccc3)cc2C1)=NO[C@H](C)c1cn([C@H](CO)Cc2ccccc2)nn1 -0.31
C#CCCCON=C1C[C@@H](O)[C@@H](O)[C@@H]2[C@@H]3C(=O)N(C[C@@H]4CCCO4)C(=O)[C@@H]3CC[C@@H]12 0.424
CCOC(=O)[C@H](CC(C)C)NC(=O)CCC1CC(OC(=O)NCc2ccc3c(c2)OCO3)CC2(CCCC(COC(=O)NCCOC)O2)O1 (stereo partly drawn) -0.0492
COc1ccc(OC[C@@H](CO)OC)cc1 0.422
COC(=O)[C@@H]1CC[C@H](C)[C@@H](c2ccc(C)cc2)N1C(=O)c1ccc(C=NOC[C@@H](O)[C@H]2O[C@@H]3OC(C)(C)O[C@@H]3[C@H]2O)cc1 0.589
CC(=O)OC[C@H]1O[C@H](CC=NO[C@@H](C)c2cn([C@H](CO)Cc3ccccc3)nn2)C=C[C@@H]1OC(C)=O -2.01
COC(=O)[C@H](C)NC(=O)CCC1CC(OC(=O)NCc2ccc3c(c2)OCO3)CC2(CCCC(COC(=O)NCCC(C)C)O2)O1 (stereo partly drawn) 0.437
